# According to PubChem BioAssay (NCI):
# Several values for one entry are separate records, joined by “and”; a condition that tells them apart may be missing. Equal values may be shown once. This is part of a sample that, as a whole, favours compounds with a hit. Of some 83,000 tested, about 20% had one in any assay.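 Cell lines were cultured in 96-well plates, exposed to a single compound concentration, and assessed for percent growth 48 hours later.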 Activity calls are given as the source filed them. The calls were made as follows: active = growth percent below 10; inactive = the rest.
# System: HL-60(TB) leukemia
# Assay: NCI-60 one-dose screen, 48 h (100 = growth as untreated, 0 = no growth, -100 = all killed)
# Conditions: 10 µM unless noted
row,SMILES,growth
1,Cc1cc(O)c(C(C)C)cc1S(=O)(=O)O (tested in a mixture with another compound),84.2% (inactive) and -0.846% (active) and 104% (inactive)
2,O=Nc1c(O)c(Cl)cc2ccccc12,42.7% (inactive)
3,Clc1cccc(-c2cc(-c3ccc4c(c3)OCCO4)[nH]n2)c1,15.2% [25 µM] (inactive)
4,COC(=O)[C@]1(C)CCC[C@]2(C)[C@H]3C[C@H]4C(C(C)C)=C[C@]3(CC[C@H]21)[C@@H]1C(=O)N(CCC#N)C(=O)[C@@H]14,44.4% (inactive)
5,C[N+]1(CCCCC[N+]2(C)CCCC2)CCCC1,110% (inactive)
6,COc1nc2c(cc1S(=O)(=O)c1ccccc1)CCc1c-2cnn1-c1ccccc1Cl,39.9% (inactive)
7,CC(C)(C)c1ccc(OP(=S)(N/N=C/c2ccccc2O)Oc2ccc(C(C)(C)C)cc2)cc1,77.8% (inactive)
8,COc1cc(OCc2cccc(-c3ccc(C(O)c4nccs4)cc3)c2C)cc(OC)c1CNCCNC(C)=O (stereo unspecified),101% (inactive)
9,CCOC(=O)c1sc2ncc(-c3ccc(OC)cc3)n2c1C,86.5% (inactive)
10,Cc1cc(O)c2c(c1)C[C@H]1[C@@H]3CC[C@H]4CC(=O)CC[C@]4(C)[C@H]3CC(=O)[C@]21C,73.9% (inactive)
11,CC(C)[N+](C)(C)CC(O)COc1cccc2ccccc12 (stereo unspecified),126% (inactive)
12,CC(C)[C@@]12C[C@@H](OC(=O)C3CO3)[C@@](C)(O1)[C@@H]1CC[C@@H](C)[C@H]1[C@@H]2OC(=O)/C=C/c1ccccc1 (stereo partly specified),93.3% (inactive)
13,Cc1ccc(C(C)C)cc1C(=O)C[n+]1ccccc1,115% (inactive)
14,OCC1CCC(O)C(CO)N1 (stereo unspecified),98.2% (inactive)
15,Cc1c2c(cn1Cc1ccccc1)CCc1cn[nH]c1-2,90.6% (inactive)
16,O=C1/C(=C/c2ccccc2[N+](=O)[O-])Oc2ccc(O)c(O)c21,4.39% (active)
17,Oc1c(C(Nc2cccc3ccccc23)c2ccccc2)ccc2cccnc12 (stereo unspecified),-37.4% (active)
18,C=C(C)[C@@H]1CC[C@]2(C(=O)OC)CC[C@]3(C)[C@H](CC[C@@H]4[C@@]5(C)C/C(=C/NC(N)=S)C(=O)C(C)(C)[C@@H]5CC[C@]43C)[C@@H]12,95% (inactive)

row,SMILES,growth
1,COc1cc(-c2cc3ncccc3c3[nH]c(=O)c4cccnc4c23)cc(OC)c1OC,-7.16% (active)
2,O=C(Nc1ccc(-n2cc(-c3ccncc3)c(-c3ccc(Cl)c(O)c3)n2)cc1)c1cc(C(F)(F)F)cc(C(F)(F)F)c1,52.6% (inactive)
3,CCC(CC)COC(=O)c1ccc(O)c(O)c1,8.36% (active)
4,C/C(O)=C(/C=N\C(=S)Nc1ccc(S(=O)(=O)Nc2nccs2)cc1)C(=O)Nc1ccccc1C,105% (inactive)
5,O=[N+]([O-])c1cccc2ccc(N/N=C/c3ccccc3O)nc12,40.7% (inactive) and 50.5% (inactive)
6,O=C(O)CCCN1C(=O)C2C3CCC(C3)C2C1=O (stereo unspecified),116% (inactive)
7,COc1ccc(-c2csc(NC(=O)CN3CCN(c4cc5c(cc4F)c(=O)c(C(=O)O)cn5C4CC4)CC3)n2)cc1,-25% (active)
8,COc1ccc(C(=O)c2cc(OC)c3c(c2)OCO3)cc1O,13.4% (inactive)
9,COc1ccc(C2CC(c3ccc(Nc4nc(Nc5ccccc5)nc(Nc5ccccc5)n4)cc3)=NN2C(C)=O)cc1 (stereo unspecified),95.1% (inactive)
10,C=C1C(=O)O[C@H]2[C@H]1CC/C(COC(=O)CCC(=O)NCCOCCOCC(=O)Nc1ccc(OC)c(C(N)=O)c1O)=C\CC[C@@]1(C)O[C@@H]21,65.3% (inactive)
11,Nc1ccc2c(c1)Cc1cc(N)c(Br)cc1-2,86.4% (inactive)
12,Fc1ccc2nc(-c3cc(-c4ccc5c(c4)OCO5)n[nH]3)[nH]c2c1,13.9% (inactive)
13,C=CC[Se]C(=O)Cc1c(C)n(C(=O)c2ccc(Cl)cc2)c2ccc(OC)cc12,-53.3% (active)
14,Cc1sc2c(c1C)c(=O)nc1c(-c3nc4ccccc4s3)n[nH]n12,98.3% (inactive)
15,O=C1/C(=C/c2cccs2)SC(=S)N1CCCN1CCOCC1,90.4% (inactive)
16,O=C1/C(=C/c2cccc(O)c2)COc2ccc(O)cc21,52.1% (inactive)
17,Oc1ccc(CCn2c(O)c(/C=C3\CN=c4ccccc4=N3)sc2=S)cc1,19.5% (inactive)
18,CCOC(=O)C(=O)C(C(=O)OCC)c1ccccc1 (stereo unspecified),95.6% (inactive)
